Bioassay records from PubChem BioAssay.
Tgondii IFNg – blocks Toxoplasma gondii growth in the presence of IFN-gamma; Toxoplasma gondii growth in IFN-gamma-treated host cells; active compounds read low; activity change, negative = inhibition, % (no concentration beside the values); hit rate 3.8% among 69,000; AID 1259416; in the data active means activity change below about -70%, passing the limit was not always enough;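 further: host cells are HeLa cells infected with Toxoplasma gondii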
The depositor's hits bear a star; i = inactive; ! = not confirmed by another sample. The sample as a whole holds a higher share of hits than the screen did.

SMILES	Tgondii IFNg
Cc1ccsc1CCNC(=O)Cn1c(=O)ccc2cc(S(=O)(=O)N3CCCC3)ccc21	30
COC[C@H](NC(=O)c1cnc(C)s1)C(=O)N[C@@H](COC)C(=O)N[C@@H](Cc1ccccc1)C(=O)C1(C)CO1 (some centres undefined)	-77*
CN(CC1CCN(c2ccccc2)C1)C(=O)c1c(O)cccc1O (centres undefined)	9
Cc1cc(C2CCCCC2)n(O)c(=O)c1	-82*!
CN1CCCC2(CCN(Cc3ccccc3C(=O)O)C2)C1=O (centres undefined)	14
CC1(C)CCC(c2ccc(Cl)cc2)=C(CN2CCN(c3ccc(C(=O)NS(=O)(=O)c4ccc(N[C@H](CCN5CCOCC5)CSc5ccccc5)c(S(=O)(=O)C(F)(F)F)c4)cc3)CC2)C1	-72*
CCn1c(-c2cc(NC(=O)c3cncc(Br)c3)n[nH]2)cc2c(OC)cccc21	-97*
CC(=O)Nc1ccc(C)c(NC(=S)Nc2ccc(Cl)c(Cl)c2)c1	23
Cc1nc(-c2cccs2)sc1NC(=O)Nc1ccc(Cl)cc1	65
CCC(=O)OCC(=O)[C@@]1(OC(=O)CC)[C@@H](C)C[C@H]2[C@@H]3CCC4=CC(=O)C=C[C@]4(C)[C@@]3(F)[C@@H](O)C[C@@]21C	-1
O=C(CCn1cnc2cc(-c3noc(Cc4c[nH]c5ccccc45)n3)ccc21)N1CCCC1	6
CN1CC(=O)N(c2cccc(F)c2)CC12CCN(C(=O)c1cccs1)C2 (centres undefined)	10
CN1CCC(CN2CCN(CCC(=O)Nc3cccnc3)CC2)CC1	-19
Cc1ccsc1CN(C)Cc1ccc(C(=O)Nc2cnn(C)c2)cc1	-84*
Nc1cc(-c2ccco2)nn1-c1cc(C(F)(F)F)cc(C(F)(F)F)c1	136
CC(C)N1CCN(C(=O)CCc2csc(N)n2)CC1C (centres undefined)	3
CCOc1cccc(C2c3[nH]c4ccccc4c3CCN2C(=O)c2cccc(C)c2)c1 (centres undefined)	-112*
CN1CCN(c2ncnc3ccc(-c4cccc5[nH]ccc45)cc23)CC1	-76*
C=CCn1c(=O)c(C(=O)Nc2cccc(C)c2)c(O)c2ccccc21	35
C[C@H]1CN([C@@H](C)CO)S(=O)(=O)c2ccc(C#CCC3CCCC3)cc2O[C@H]1CN(C)C(=O)c1cnccn1	-91*
CC(C)C(=O)Nc1cccnc1-c1ccc(C(=O)O)s1	-2
COCCC1CN(c2nc(CCN)nc3ccccc23)CCO1 (centres undefined)	-43
CC(C)(C)NC(=O)CCN1CCOCC1	12
CCCCNC(=O)c1nc(Nc2ccc(C)cc2)c2ccccc2n1	-69
Cc1cccc(Nc2nc(-c3nnc(-c4ccccc4)o3)nc3ccccc23)c1C	-7
SMILES	Tgondii IFNg
Cc1onc(-c2c(F)cccc2Cl)c1-c1nnc(-c2ccc(C(F)(F)F)cc2)o1	-99*
COc1ccc(-c2oc3ccccc3c(=O)c2OC)cc1	60
Oc1cc(-c2cccc(Cl)c2)cc2c1OCCN(Cc1cscn1)C2	-23
CN(CC1(CO)CCC1)C(=O)Cc1noc2ccccc12	4
FC(F)(F)c1cccc(C(c2nnnn2CCc2ccccc2)N2CCSCC2)c1 (centres undefined)	-5
CCCc1ccc(C2CC(=O)Nc3cc4c(cc32)OCO4)o1 (centres undefined)	-88*
CC(=O)Nc1ccc(S(=O)(=O)Nc2cncc(C(=O)NC3CCCCC3)c2)cc1	24
O=C(Nc1cccc(F)c1)c1nc(Nc2ccccc2)c2ccccc2n1	66
O=C(/C=C/c1ccc2c(c1)OCO2)N1CCCCC1	95
Cc1oc(-c2ccc(C(=O)N3CCC(C)CC3)cc2)nc1CN1CCc2ccccc21	94
Cc1cccc(C(=O)N2CCc3c([nH]c4ccccc34)C2c2cccc(C)c2)c1 (centres undefined)	i
COc1ccc(NC(=O)Nc2ccc(-c3nc(-c4ccccc4)co3)cc2)c(OC)c1	-6
Cc1ccc2[nH]cc(-c3ccccc3C(N)=O)c2c1	-4
O=C(CCCCCCC(=O)Nc1ccccc1)NO	-84*!
OCCOCCN1CCN(C2=Nc3ccccc3Sc3ccccc32)CC1	-4
CC(=O)N1CC2(CCN(C(=O)c3ccc4cc[nH]c4c3)CC2)CC1C(=O)O (centres undefined)	1
CCCn1cnnc1CNC(=O)c1csc(-c2cccs2)n1	-9
Cc1ccc(NC(=O)Cn2c(=O)cc(C(=O)N3CCOCC3)c3ccccc32)cc1	7
CC(NCCc1ccc(O)cc1)C(O)c1ccc(O)cc1 (centres undefined)	-3
CN(Cc1cc(-c2ccccc2)on1)C(=O)c1ccc(=O)n(C)c1	1
CCCCN(C)Cc1ccc(C(=O)Nc2c(C)noc2C)cc1	-4
Cc1c(C(=O)NCCCN2C(C)CCCC2C)oc2ccc3c(c12)C(O)CC1(CCCCC1)O3 (centres undefined)	-56
Cc1nc(C(F)(F)F)ccc1C(=O)NC1CCCN(Cc2cnn(C)c2C)CC1 (centres undefined)	2
CC(C)[C@H](NC(=O)c1cccc2nccnc12)C(N)=O	0
CC(C)c1ccc(NC(=O)CSc2nccc(-c3csc(-c4ccccc4)n3)n2)cc1	-22
SMILES	Tgondii IFNg
O=C(CC1=CCNCC1)N1CCC(c2n[nH]c(=O)n2-c2ccccc2)CC1	-73*
CCN1CC[C@@]2(CN(C(=O)c3cscn3)C[C@H]2c2ccccc2)C1=O	0
Cc1cc(C)c2nc(C)cc(C(=O)Nc3ccccc3-c3ccccc3)c2c1	-30
CC(C)Oc1ccc(C(=O)NCCc2csc(-c3cccc(F)c3)n2)cc1	36
CSc1ccc(NC(=O)N2CCC(c3nc(C(=O)N4CCCCC4)c(C)o3)CC2)cc1	-64
CO[C@H]1CCN(C(=O)NCc2cccc(F)c2)[C@H]1Cc1cnn(C)c1	3
